This is part of a sample that, as a whole, favours compounds with a hit. Of some 83,000 tested, about 20% had one in any assay.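 Values shown are percent growth following 48 h exposure of cells in 96-well plates to a single concentration of compound; below 10 was considered active.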 Calls of active or inactive are those of the source.
test system: U251 CNS; test: NCI-60 one-dose screen, 48 h (100 = growth as untreated, 0 = no growth, -100 = all killed); conditions: 10 µM unless noted

SMILES	growth
CCCCCCNC(=O)Oc1ccc(/C(=C(/C)Cc2ccc(OC)cc2)c2ccc(OCCN3CCCCC3)cc2)cc1	63.1% (inactive)
COc1cc(/C=C/C(=O)/C=C(/C=C/c2ccc(OC(C)=O)c(OC)c2)OB(F)F)ccc1OC(C)=O	33.3% (inactive)
O=C(CCC(=O)N(CCO)CCO)N(CCO)CCO	105% (inactive)
O=C(O)c1ccc(Br)nc1	93.8% (inactive)
COc1ccc2c(c1)/C(=C1/S/C(=N/c3nnc(C)s3)NC1=O)C(=O)N2Cc1ccc(Br)cc1	14.3% (inactive)
COc1ccc(C2=C/C(=C\c3ccc(Cl)cc3)C(=O)NN2C(=S)NN)cc1	104% (inactive)
CCC(C)(C)c1ccc(OCCCCCCN2CCN(c3ccc(C)c(Cl)c3)CC2)cc1	104% (inactive)
COC1=C(OC)C(=O)c2ccccc2C1=O	89.9% (inactive)
CCOC1=C(Cl)C(=O)C(OCC)=C(Cl)C1=O	104% (inactive)
CCS(=O)(=O)OCCO[C@H]1Cc2cc3ccc(=O)oc3cc2OC1(C)C	96.7% (inactive)
O=CN/N=C/c1ccc(Cl)c([N+](=O)[O-])c1	11.9% (inactive)
CCN(CC)CCCNc1c2ccc(Cl)cc2nc2ccc(OC)cc12	-14.9% (active)
COc1ccc(-c2nc(SCC(C)C)nc(Nc3ccc(C)cc3)c2C#N)cc1	21.2% (inactive)
CC(=O)OC1/C=C\CC/C=C\C1 (stereo not given)	96.6% (inactive)
CCCCCCC(C)N(CC(C)(C)O)C(=O)c1ccc([N+](=O)[O-])cc1 (stereo not given)	97.4% (inactive)
CC(=O)Nc1nc(C)c(C(=O)NNC(=O)Nc2ccccc2)s1	102% (inactive)
COC(=O)C(C)[C@H]1CC[C@@H]2[C@]1(C)CC=C1[C@]23C=C[C@]2(C[C@@H](OC(C)=O)CC[C@]12C)C(C(=O)OC)C3C(=O)OC (stereo not given in full)	88.8% (inactive)
CC/C(=N\Nc1nc2ccccc2n1C)c1ccccn1	10.4% (inactive)
COc1ccc(Cn2cc3c(c2-c2ccc(O)cc2)CCc2cnoc2-3)cc1	27.6% (inactive)
COc1ccc2c(c1)/C(=C/c1c(-c3cc(OC)c(OC)c(OC)c3)nc3sccn13)C(=O)N2	96.3% (inactive)

SMILES	growth
O=C(N/N=C\c1ccc(Cl)cc1)C(=O)N/N=C\c1ccc(Cl)cc1	101% (inactive)
c1ccc2[nH]c(-c3ccc(OCCCCCOc4ccc(-c5nc6ccccc6[nH]5)cc4)cc3)nc2c1	-2.78% (active)
O=C1Nc2c(c(=O)n(-c3ccccc3)c3ccccc23)C(c2ccc(Cl)cc2)N1 (stereo not given)	85.9% (inactive)
CN1CCN(Cc2ccc(NC(=O)c3cncc(C#Cc4c(N)ncc5ccc(F)cc45)c3)cc2C(F)(F)F)CC1	43.3% (inactive)
CCCCN(CCCC)c1ccc(C(=O)O)cc1	100% (inactive)
CNc1ccc(Nc2ccc(S(=O)(=O)O)cc2)c2c1C(=O)c1ccccc1C2=O	96.6% (inactive)
c1cc(C2CCCCC2)ccc1OCCCCCCN1CCNCC1	-8.72% (active)
O=C(O)c1occ(Cl)c1Cl	104% (inactive)
COc1cc(-c2nn(-c3ccc(NC(=O)Nc4ccc(Cl)c(Cl)c4)cc3)cc2-c2ccncc2)ccc1Cl	24.3% (inactive)
CN1CCN(Cc2ccc(NC(=O)c3ccc(C#Cc4c(N)ncc5ccc(F)cc45)cc3)cc2C(F)(F)F)CC1	-75.8% (active)
C#CCCCCCCC[C@@H]1OC(=O)[C@H]([C@@H](C)CC)NC(=O)[C@H]([C@@H](C)CC)NC(=O)CC(=O)[C@@H]1C	103% (inactive)
c1ccc(C(=NNc2nc3ccccc3o2)c2ccccn2)nc1	10.6% (inactive)
CC(C)OC(=O)c1ccc2n1CCCc1cnc(Nc3ccccc3)nc1-2	76.4% (inactive)
COc1ccc(-c2nc(N)n(C(=S)Nc3ccccc3)n2)cc1	103% (inactive)
COc1ccc(C(=O)CN2C(=O)NC(c3ccccc3)(c3ccccc3)C2=O)cc1	101% (inactive)
CC(=O)CC(=O)OC/C=C(/C)CCC=C(C)C	104% (inactive)
COc1cc(N)c2nccc(C)c2c1OC	99.4% (inactive)
CCn1cc(C(=O)O)c(=O)c2cc(F)c(N3CCN(S(=O)(=O)c4ccc(Cl)cc4)CC3)cc21	12% (inactive)
Nc1ccc(N=Nc2ccccc2)c2cc(S(=O)(=O)O)ccc12	101% (inactive)
O=C(O)CS(=O)c1ccc(Cl)cc1 (stereo not given)	99.7% (inactive)

test system: PC-3 prostate; test: as above; conditions: 10 µM unless noted

SMILES	growth
CCCCCCNC(=O)Oc1ccc(/C(=C(/C)Cc2ccc(OC)cc2)c2ccc(OCCN3CCCCC3)cc2)cc1	76.4% (inactive)
COc1cc(/C=C/C(=O)/C=C(/C=C/c2ccc(OC(C)=O)c(OC)c2)OB(F)F)ccc1OC(C)=O	63% (inactive)
O=C(CCC(=O)N(CCO)CCO)N(CCO)CCO	100% (inactive)
O=C(O)c1ccc(Br)nc1	97.3% (inactive)
COc1ccc2c(c1)/C(=C1/S/C(=N/c3nnc(C)s3)NC1=O)C(=O)N2Cc1ccc(Br)cc1	21.9% (inactive)
COc1ccc(C2=C/C(=C\c3ccc(Cl)cc3)C(=O)NN2C(=S)NN)cc1	92.3% (inactive)
CCC(C)(C)c1ccc(OCCCCCCN2CCN(c3ccc(C)c(Cl)c3)CC2)cc1	78.1% (inactive)
COC1=C(OC)C(=O)c2ccccc2C1=O	82.3% (inactive)
CCOC1=C(Cl)C(=O)C(OCC)=C(Cl)C1=O	104% (inactive)
CCS(=O)(=O)OCCO[C@H]1Cc2cc3ccc(=O)oc3cc2OC1(C)C	101% (inactive)
O=CN/N=C/c1ccc(Cl)c([N+](=O)[O-])c1	1.87% (active)
CCN(CC)CCCNc1c2ccc(Cl)cc2nc2ccc(OC)cc12	-34.6% (active)
COc1ccc(-c2nc(SCC(C)C)nc(Nc3ccc(C)cc3)c2C#N)cc1	86.1% (inactive)
CC(=O)OC1/C=C\CC/C=C\C1 (stereo not given)	96.4% (inactive)
CCCCCCC(C)N(CC(C)(C)O)C(=O)c1ccc([N+](=O)[O-])cc1 (stereo not given)	87.2% (inactive)
CC(=O)Nc1nc(C)c(C(=O)NNC(=O)Nc2ccccc2)s1	85.2% (inactive)
COC(=O)C(C)[C@H]1CC[C@@H]2[C@]1(C)CC=C1[C@]23C=C[C@]2(C[C@@H](OC(C)=O)CC[C@]12C)C(C(=O)OC)C3C(=O)OC (stereo not given in full)	57.1% (inactive)
CC/C(=N\Nc1nc2ccccc2n1C)c1ccccn1	26.5% (inactive)
COc1ccc(Cn2cc3c(c2-c2ccc(O)cc2)CCc2cnoc2-3)cc1	27% (inactive)
COc1ccc2c(c1)/C(=C/c1c(-c3cc(OC)c(OC)c(OC)c3)nc3sccn13)C(=O)N2	85% (inactive)

SMILES	growth
O=C(N/N=C\c1ccc(Cl)cc1)C(=O)N/N=C\c1ccc(Cl)cc1	94.5% (inactive)
c1ccc2[nH]c(-c3ccc(OCCCCCOc4ccc(-c5nc6ccccc6[nH]5)cc4)cc3)nc2c1	-70% (active)
O=C1Nc2c(c(=O)n(-c3ccccc3)c3ccccc23)C(c2ccc(Cl)cc2)N1 (stereo not given)	105% (inactive)
CN1CCN(Cc2ccc(NC(=O)c3cncc(C#Cc4c(N)ncc5ccc(F)cc45)c3)cc2C(F)(F)F)CC1	43.7% (inactive)
CCCCN(CCCC)c1ccc(C(=O)O)cc1	102% (inactive)
CNc1ccc(Nc2ccc(S(=O)(=O)O)cc2)c2c1C(=O)c1ccccc1C2=O	101% (inactive)
c1cc(C2CCCCC2)ccc1OCCCCCCN1CCNCC1	27.5% (inactive)
O=C(O)c1occ(Cl)c1Cl	109% (inactive)
COc1cc(-c2nn(-c3ccc(NC(=O)Nc4ccc(Cl)c(Cl)c4)cc3)cc2-c2ccncc2)ccc1Cl	16.9% (inactive)
CN1CCN(Cc2ccc(NC(=O)c3ccc(C#Cc4c(N)ncc5ccc(F)cc45)cc3)cc2C(F)(F)F)CC1	-37.2% (active)
C#CCCCCCCC[C@@H]1OC(=O)[C@H]([C@@H](C)CC)NC(=O)[C@H]([C@@H](C)CC)NC(=O)CC(=O)[C@@H]1C	85.9% (inactive)
c1ccc(C(=NNc2nc3ccccc3o2)c2ccccn2)nc1	29.2% (inactive)
CC(C)OC(=O)c1ccc2n1CCCc1cnc(Nc3ccccc3)nc1-2	75.7% (inactive)
COc1ccc(-c2nc(N)n(C(=S)Nc3ccccc3)n2)cc1	92.3% (inactive)
COc1ccc(C(=O)CN2C(=O)NC(c3ccccc3)(c3ccccc3)C2=O)cc1	95% (inactive)
CC(=O)CC(=O)OC/C=C(/C)CCC=C(C)C	111% (inactive)
COc1cc(N)c2nccc(C)c2c1OC	108% (inactive)
CCn1cc(C(=O)O)c(=O)c2cc(F)c(N3CCN(S(=O)(=O)c4ccc(Cl)cc4)CC3)cc21	25.3% (inactive)
Nc1ccc(N=Nc2ccccc2)c2cc(S(=O)(=O)O)ccc12	96% (inactive)
O=C(O)CS(=O)c1ccc(Cl)cc1 (stereo not given)	110% (inactive)

From PubChem BioAssay (NCI)
